# Pf growth 96h = inhibits malaria parasite growth, 96 h. P. falciparum luciferase reporter growth, 96 h. Potency, µM (series often up to 28.7 µM), most hits filed as inhibitors. 320,000 tested, 6.9% active. AID 504834
#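 Luminescence readout: decreased luciferase signal marks inhibited growth of reporter-expressing P. falciparum in infected red cells (2% hematocrit, 0.05% parasitemia final), exposed to compound two generations (96 h, 37 C, 5% CO2).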
# Vaccinia Venus = vaccinia inhibition (Venus reporter). Vaccinia virus Venus reporter expression, fluorescence. Potency, µM (doses to about 36.5 µM), most hits filed as inhibitors. 330,000 tested, 0.46% active. AID 720580; calls by dose curve; tested in A549 cells; further: nearly all actives have a fitted effect of over 30% in size
# Pf growth 48h = inhibits P. falciparum growth in the first generation, 48 h; Potency, µM (top dose mostly 28.7 µM), actives largely listed as inhibitors; 310,000 tested, 5.9% active; AID 504832; P. falciparum luciferase growth in erythrocytes, 48 h
#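 Cell-based growth assay: transgenic P. falciparum expressing firefly luciferase, cultured in red cells within RPMI 1640 containing 0.5% w/v Albumax, 24 mM bicarbonate and gentamycin. A drop in luciferase activity indicates inhibition.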
# AMA1 RON2 block = AMA1-RON2 (P. falciparum) interaction inhibition; AlphaScreen AMA1-biotinylated RON2 peptide binding; Potency, µM (doses to about 58.2 µM), most hits filed as inhibitors; 360,000 tested, 0.2% active; AID 720542; further: nearly all actives have a fitted effect of over 45% in size
#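 AMA1 (3D7) with his tag at 25 nM final met compounds first, then biotinylated RON2 peptide at 25 nM; detection used donor plus acceptor beads, 10 µg/mL apiece, read by AlphaScreen after 30 min at room temperature.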
# VACV mCherry inh = inhibitors of vaccinia virus infection (mCherry reporter signal); Vaccinia virus mCherry reporter infection, fluorescence; Potency, µM (top dose mostly 36.5 µM), most hits filed as inhibitors; 310,000 tested, 0.63% active; AID 720579; calls by dose curve; tested in A549 cells; further: nearly all actives have a fitted effect of over 35% in size
# A number is an active result; - = inactive; ? = inconclusive; . = no result shown; [ ] = remark or other dose. Hits are enriched below; roughly 8.7% of the tested compounds scored in any of these assays. Unless noted, the call rests on the fitted dose curve; in most records, active means well fitted curve in the direction sought with a large enough effect; inconclusive means small, poorly fitted or top-dose-only effect, or another doubt; inactive means no such curve, though single readings can be large; an effect the other way counts as inactive or inconclusive.
SMILES,Pf growth 96h,Vaccinia Venus,Pf growth 48h,AMA1 RON2 block,VACV mCherry inh
COc1cc(O)c(C(CCN2CCCC(C)C2)c2ccc(N(C)C)cc2)c(OC)c1 (stereo not drawn),0.465µM,-,0.738µM,?,-
CN1C(=O)C(O)(CC(=O)c2cccc(-n3cccc3)c2)c2ccccc21 (stereo not drawn),-,-,9.28µM,?,-
CC(C)C[C@H](NC(=O)[C@@H](O)[C@H](N)Cc1ccccc1)C(=O)O,0.67µM,-,0.76µM,.,-
COc1ccc2nc(N=Nc3c(O)ccc4ccccc34)sc2c1,-,.,-,.,.
COCCCNC(=O)c1c(NC(=O)c2cc(=O)c3ccccc3o2)sc2c1CCCC2,.,-,.,.,-
CCCCn1c(=O)c(-[n+]2ccccc2)c([O-])c2ccccc21,-,-,.,-,.
CCN(CC)CCNC(=O)c1ccc(NC(=O)Cc2ccc(OC)c(S(=O)(=O)N3CCOCC3)c2)cc1,.,.,.,-,.
CSCCC(NC(=O)c1ccccc1Cl)C(=O)NCC(c1ccco1)N1CCCCC1 (stereo not drawn),7.4µM,-,15µM,-,-
COC1CCN(Cc2c(C(=O)N3C[C@@H](C)O[C@@H](C)C3)nc3ccc(Cl)cn23)CC1,-,-,-,-,-
C=CCc1c(C)[nH]c2ccc(C)cc2c1=O,.,-,1.5µM,-,-
Cc1ccc(CN2CCC(CNC(=O)c3cnn(-c4ccccc4)c3C3CCN(C(=O)OC(C)(C)C)CC3)CC2)cc1,.,-,.,.,-
Cc1ncc(CO)c2c1Oc1nc(-c3ccccc3)nc(SCC(=O)N(C)c3ccccc3)c1C2,13.1µM,.,?,.,.
CCCNC(=O)c1c(CSc2ccccc2)noc1C(=O)NCc1ccccc1,14.7µM,-,?,-,-
COC(=O)c1cc2occc2n1Cc1c(F)cccc1Cl,2.6µM,.,-,.,.
COc1ccccc1NS(=O)(=O)c1cccc(C(=O)NCC(c2ccccc2OC)N2CCCC2)c1 (stereo not drawn),?,-,8.28µM,-,-
COc1ccc(-n2nnc3c(SCC(=O)Nc4ccc5c(c4)OCCO5)ncnc32)cc1,.,.,-,.,.
O=c1[nH]c2ccc(NCc3ccc(-c4ccc(F)cc4)o3)cc2[nH]1,.,-,.,.,-
Cc1ccc(-n2c(SCc3nc(-c4ccccc4C)no3)nnc2-c2ccncc2)cc1C,.,-,.,.,-
CN1CC=C(c2c[nH]c3ccccc23)CC1,-,-,2.6µM,-,-
COc1cc(C2NCc3ccccc3-n3cccc32)ccc1O (stereo not drawn),?,-,2.6µM,-,.
CCOC(=O)C(C)Sc1ccc2nnc(-c3ccc(OCC)cc3)n2n1 (stereo not drawn),.,-,.,.,-
CCOc1cc2c(cc1OCC)-n1cccc1C(c1cc(C)c(OC)cc1C)NC2 (stereo not drawn),-,.,6.6µM,-,.
O=S(=O)(O)c1ccc2c(N=Nc3ccc(S(=O)(=O)O)c4ccccc34)c(O)c(S(=O)(=O)O)cc2c1,-,-,-,.,-
CC(C)c1ccc(S(=O)(=O)NCc2ccc3c(c2)OCO3)cc1,10µM,-,-,-,-
Cc1ccc(N(C)S(=O)(=O)c2cccc(C(=O)NCC(c3ccco3)N3CCCC3)c2)cc1 (stereo not drawn),3.29µM,.,9.28µM,-,.
SMILES,Pf growth 96h,Vaccinia Venus,Pf growth 48h,AMA1 RON2 block,VACV mCherry inh
Oc1ccc2ccccc2c1N=Nc1ccccn1,6.6µM,-,?,10µM,.
CNC(=O)COC(=O)c1ccccc1C(=O)c1ccc(Cl)c([N+](=O)[O-])c1,-,?,?,-,?
CCOC(=O)c1cc2[nH]c3ccccc3c2[n+](-c2ccc([N+](=O)[O-])cc2)c1N,?,-,3.7µM,-[2.32 µM],-
O=C(CCC1N=C2c3ccccc3N=C(SCc3cccc(F)c3)N2C1=O)NCc1cccs1 (stereo not drawn),.,-,.,.,-
Cc1ncc(CO)c2c1Oc1nc(-c3ccccc3)nc(SCC(=O)N3CCCCC3)c1C2,?,-,?,-,-
COc1cccc(-c2nc3c(c(SCC(=O)N4CCOCC4)n2)Cc2c(CO)cnc(C)c2O3)c1,13.1µM,-[7.34 µM],?,-,-[7.34 µM]
CCN(CC)CCNC(=O)c1ccc(NC(=O)c2ccc(C(=O)c3ccccc3)cc2)cc1,10µM,-,5.9µM,-,-
CCN1CCc2c(sc(NC(=O)Nc3ccc(Cl)c(Cl)c3)c2C(N)=O)C1,-,?,12µM,-,?
Cc1ccc(C)c(NC(=O)CCS(=O)(=O)c2cccc3nsnc23)c1,.,-,.,.,-
Clc1ccc(COC(Cn2ccnc2)c2ccc(Cl)cc2Cl)c(Cl)c1 (stereo not drawn),1.65µM,-,2.08µM,-,-
O=C1NCC(O)=C1C=NCCCO,?,-,-,-,-
COc1cc(OC)cc(-c2c(-c3ccc(F)cc3)c3cc(-c4ccc5[nH]ccc5c4)ccc3n2C)c1,1.7µM,-,5.2µM,-,-
O=C(COc1ccc(F)cc1)NCc1ccc2c(c1)CCN2C(=O)c1ccc(F)cc1,.,-,.,.,-
COc1ccc(-n2c(Cc3cccn3C)nnc2SCC(=O)NCc2ccc(F)cc2)cc1,-,-,8.3µM,-,-
CCN1CCCC1CNC(=O)C(=O)NC(C)C (stereo not drawn),-,-,-,-,-
CCOC(=O)c1[nH]c(=O)c2ccccc2c1O,-,.,-,-,.
C/C=C(/C)C(=O)O[C@@H]1c2c(ccc3ccc(=O)oc23)OC(C)(C)[C@@H]1OC(C)=O,.,-,.,-,-
CCOc1ccc(S(=O)(=O)N(CC(=O)Nc2ccc3c(c2)OCO3)c2ccccc2)cc1,.,-,.,.,-
Cc1cccc(NC(=O)C[n+]2cccc(C)c2)c1,0.66µM,-,?,-,-
COc1ccccc1C(CNC(=O)c1cccc(S(=O)(=O)Nc2ccc(C)cc2)c1)N1CCCC1 (stereo not drawn),14.7µM,-,13.1µM,-,-
O=C(c1ccco1)n1nc(-c2ccccc2)nc1NCc1ccc(F)cc1,.,-,.,.,-
COC(=O)Cn1c(=NC(=O)c2ccc(S(=O)(=O)N3CCOCC3)cc2)sc2cc(S(N)(=O)=O)ccc21,?,-,?,-,-
CCOC(=O)c1c(NC(=O)CN2C(=O)NC3(CCC(C)CC3)C2=O)sc(C(=O)N(C)C)c1C (stereo not drawn),?,-,?,-,-
COc1cccc(-c2c(-c3cc(OC)cc(OC)c3)n(C)c3ccc(-c4ccc5[nH]ccc5c4)cc23)c1,?,-,5.9µM,-,-
Fc1ccc(-c2nn(-c3ccc(Cl)cc3)c3c2cnc2ccc(F)cc23)cc1,.,-,.,.,-
SMILES,Pf growth 96h,Vaccinia Venus,Pf growth 48h,AMA1 RON2 block,VACV mCherry inh
COc1ccc(C(CNC(=O)c2ccc(NS(=O)(=O)c3ccc(F)c(C)c3)cc2)N2CCOCC2)cc1 (stereo not drawn),-,-,10.4µM,-,-
O=C(NC1=NCCS1)C12CC3CC(C1)CC(C(=O)NC1=NCCS1)(C3)C2,-,-,-,-,-[1.46 µM]
Cc1ccccc1-c1ccc2n1Cc1cnnn1-c1ccccc1-2,.,-,.,25µM,-
COc1cccc(NC(=S)N2CCc3cc(OC)c(OC)cc3C2COc2ccc3c(C)cc(=O)oc3c2)c1 (stereo not drawn),?,-,5.2µM,-,-
O=C(Cn1c(=O)nc(-c2ccccc2)c2ccccc21)NCCc1ccc(Cl)cc1,.,-,.,.,-
CCC(=O)N(CCC1(C(C)C)CCOC(C)(C)C1)C(C)c1cccs1 (stereo not drawn),?,.,?,-,.
COC(=O)C1=C(c2ccc(F)cc2OCc2ccccc2)C[C@@H]2CC[C@H]1N2C(=O)NCCOc1ccccc1,?,?,5.86µM,-,-
C=CCN1C(=O)C(O)(CC(=O)c2ccc(OC)cc2OC)c2cc(Br)ccc21 (stereo not drawn),-,-,11.7µM,-,-
CCOC(=O)c1[nH]cnc1N=Nc1c(O)ccc2ccccc12,2.3µM,-,2.9µM,-,-
Cc1ccccc1NC(=O)CSc1c(C(C)C)cnc2c1c(=O)n(C)c(=O)n2C,.,-,.,.,-

# Screens from PubChem BioAssay.
